Test results published in PubChem BioAssay AID686978 (National Center for Advancing Translational Sciences (NCATS), 2013).
“And” between values parts separate entries of the source, which are not always exact repeats. Equal values may be shown once. Hit rate of the full screen: of about 420,000 compounds, about 64,000 (15%) were called active. Another 27% or so got no clear call; they are omitted. These entries were drawn from the full list. A number with no mark means an inactive call. Calls come from the whole dose curve; as a rule, active = well fitted inhibition curve with a large enough effect; inconclusive = small, poorly fitted or top-dose-only effect; inactive = flat fitted curve, though single readings scatter.

experiment: qHTS for Inhibitors of human tyrosyl-DNA phosphodiesterase 1 (TDP1): qHTS in cells in absence of CPT; settings: DT40 Tdp1-/- hTDP1 cells, no CPT, ATP luminescence, 48 h; activity change, negative = growth inhibition: at 46.2 µM (top of the series); note: nearly all actives have a fitted effect of over 55% in size
Summary of the method: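 Compound effects on proliferation are scored in DT40 Tdp1-/-;hTDP1 cells in the absence of CPT. ATP levels (CellTiter-Glo luminescence) are recorded after a ≥48 hr, 37 °C incubation.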
% is set by controls: 0 for no effect and ±100 for the full control effect; potency is the fitted concentration of half-maximal effect.

In the case of CC(=O)OC(C)C[N+](C)(C)C (stereo not drawn), the Potency was “inactive”.
With Cc1cc(C)c(C2C3=C(Nc4c2c(C)nn4-c2ccccn2)c2ccccc2C3=O)c(C)c1 (stereo not drawn) the Potency was 8.2 µM (active).
In the case of CC(/C=C/c1ccccc1)=N\NC(=O)C1CC1(C)c1ccccc1 (stereo not drawn), the Potency was 18.4 µM (active).
For Cn1c(=NC(=O)c2ccc3c(c2)OCCO3)sc2cc(S(C)(=O)=O)ccc21, the Potency was “inactive”.
For O=C(CO/N=C/c1ccccc1O)NNC(=O)c1ccccc1Cl, the Potency was 0.184 µM (active).
In the case of N#Cc1ccc(C(=O)Nc2nc(-c3cccs3)c(C(=O)C(F)(F)F)s2)cc1, the Potency was 1.3 µM (active).
With COc1ccc(CN2C(=O)C(NC(=O)c3cccc(C)c3)(C(F)(F)F)N=C2c2ccccc2)cc1 (stereo not drawn) the Potency was 20.6 µM (active).
For COc1ccc(C(=O)/C=C/c2cccnc2)c(OC)c1, the Potency was 18.4 µM (active).
In the case of Cc1cccc(NC(=O)Nc2cccc(Oc3c(F)c(F)c(F)c(F)c3F)c2)c1, the Potency was 18.4 µM (active).
With CC(=O)Nc1cccc(OCC(=O)/C=C2\N(C)c3ccccc3C2(C)C)c1 the Potency was 7.31 µM (active).
For CCOC(=O)C=Cc1ccc(C(=O)OCC)[nH]1, the Potency was 8.2 µM (active).
With CCOC(=O)/C(=C\c1ccc([N+](=O)[O-])cc1)C(=O)c1cc(C(C)=O)c(Nc2ccccc2)s1 the Potency was 0.731 µM (active).
For CCCCCc1c(-c2cccc(Br)c2)ncn1CCc1ccccc1OC, the Potency was 18.4 µM (active).
In the case of CCCCCc1c(-c2ccc(OC)c(OC)c2)ncn1CCc1ccccc1OC, the Potency was 2.59 µM (active).
For CCC(=O)NCc1cc(-c2nn(C)c(=O)c3ccccc23)ccc1OC, the Potency was “inactive”.
In the case of CCCCCc1c(Cc2ccccc2)ncn1CCc1ccccc1OC, the Potency was 2.59 µM (active).
In the case of CCOC(=O)C1(CC2CCCCO2)CCN(Cc2nc(-c3cccs3)oc2C)CC1 (stereo not drawn), the Potency was 16.4 µM (active).
In the case of CCN(CC)CCn1c(N)c(S(=O)(=O)c2ccccc2)c2nc3ccccc3nc21, the Potency was 18.4 µM (active).
With Cc1ccc(S(=O)(=O)c2c(N)n(C)c3nc4ccccc4nc23)cc1 the Potency was 13 µM (active).
With CCOC(=O)c1[nH]c2c(c1C)C(=O)CC(c1ccc(N(C)C)cc1)C2 (stereo not drawn) the Potency was 13 µM (active).
In the case of CCOc1ccc(C2CC(=O)c3c([nH]c(C(=O)OCc4ccccc4)c3C)C2)cc1 (stereo not drawn), the Potency was 13 µM (active).
With CCc1ccc(C2CC(=O)c3c([nH]c(C(=O)OCc4ccc(C)cc4)c3C)C2)cc1 (stereo not drawn) the Potency was 7.31 µM (active).
In the case of O=C(Nc1ccc(Cl)c(Cl)c1)N1CC=C(c2ccccc2)CC1, the Potency was 20.6 µM (active).
In the case of COc1ccc(C2=CC(c3cccc(OC)c3)n3nnnc3N2)cc1 (stereo not drawn), the Potency was 29.1 µM (active).
For COc1ccccc1N1CCN(CCN2C(=O)c3ccccc3C(C)(C)C2=O)CC1, the Potency was 26.6 µM (active) and 23.1 µM (active).
With CCC(O)CNc1nc(-n2nc(C)cc2C)nc2sc3c(c12)CC(C)(C)OC3 (stereo not drawn) the Potency was 10.3 µM (active).
With COCCNc1nc(-n2nc(C)cc2C)nc2sc3c(c12)CCCC3 the Potency was 5.17 µM (active).

In order of rising “activity change, negative = growth inhibition” value:
1. COc1ccc(C(=O)CCC(=O)Nc2cccnc2)c(OC)c1  -29.8%
2. NC(=O)N1CCCC1C(=O)Nc1ccc(Cl)c(Cl)c1 (stereo not drawn)  -28.7%
3. Cc1ccc2c(Cl)c(C(=O)Nc3nn[nH]n3)sc2c1  -28.5%
4. CC1(C)CC(=O)C=C(c2cccc3c2Oc2ccccc2S3)C1  -28%
5. COC(=O)c1c(C)cc(O)c(C)c1O  -27.8%
6. CCOC(=O)N1CCC(c2cc(=O)n(-c3ccccc3)[nH]2)CC1  -26.9%
7. CC/C(C)=N/Nc1nc2sc3c(c2c(=O)[nH]1)CC(C)(C)OC3  -26.6%
8. CCOc1ccc(C2=CC(c3ccccc3)n3ncnc3N2)cc1 (stereo not drawn)  -26.4%
9. CC(C)(C)NC(=O)CN(C(=O)c1csnn1)c1ccccc1-c1ccccc1  -24.9%
10. CC(C=Cc1ccccc1)=NNS(=O)(=O)c1ccc([N+](=O)[O-])cc1  -24.8%
11. CC1(C)Cc2c(sc3nc4n(c(=N)c23)CCCCC4)CO1  -24.4%
12. CCOC(=O)c1ccccc1OC(=O)Oc1ccccc1C(=O)OCC  -23.8%
13. CCOC(=O)c1cccc(NC(=O)CN2C(=O)C3CC=CCC3C2=O)c1 (stereo not drawn)  -23.4%
14. CCCNC(=O)C1CC(=O)N(c2ccc(OCc3ccccc3)cc2)C1 (stereo not drawn)  -22.4%
15. Cc1cc(C)c(C#N)c(SCC(=O)NN2CC(=O)N(c3ccccc3F)CC2=O)n1  -21.5%
16. CN(c1ccccc1)c1nc(N)c([N+](=O)[O-])c(NCc2ccco2)n1  -21.3%
17. O=C(Nc1ccccc1)/C(=C/c1ccc([N+](=O)[O-])cc1)NC(=O)c1ccccc1  -20.7%
18. COc1ncnc2c1N=C1CC(C)(C)CC(N)=C1S2  -20%
19. C=CCn1c(N)c(S(=O)(=O)c2cccs2)c2nc3ccccc3nc21  -19.6%
20. CCCCOc1ccc(-c2ncc(C(=O)OCC)c(N)n2)cc1  -18.9%
21. NC(=O)c1ccsc1NC(=O)COC(=O)Cc1n[nH]c(=O)c2ccccc12  -18%
22. CCOc1cccc(C(=O)Nc2nnc(-c3cccs3)s2)c1  -17.9%
23. CCOC(=O)c1cc2cc(C)ccc2[nH]1  -17.6%
24. O=C(CO/N=C/c1ccccc1OC(F)F)NC1CCCC1  -17.2%
25. CCCOC(=O)C1=C(C)NC2=C(C(=O)C(C(=O)OC)C(C)C2)C1c1ccc(N(C)C)cc1 (stereo not drawn)  -16.4%
26. CNCC(O)CN1CCN(c2ccccc2OC)CC1 (stereo not drawn)  -16%
27. COc1ccc(CCNC(=O)c2cn(C)c3ccc(S(=O)(=O)N(C)C4CCCCC4)cc3c2=O)cc1OC  -15.7%
28. CCc1nc(N2CCN(C(C)=O)CC2)c2c3c(sc2n1)CCCC3  -15%
29. O=C(COC(=O)c1cccnc1Cl)Nc1ccc(S(=O)(=O)N2CCOCC2)cc1  -14.8%
30. COc1ccc(C2CC(c3cccs3)Nc3nnnn32)cc1 (stereo not drawn)  -13.6%
31. COCCOC(=O)c1[nH]c2c(c1C)C(=O)CC(c1ccc(OC)cc1)C2 (stereo not drawn)  -13.2%
32. CCN(c1ccccc1)S(=O)(=O)c1ccc(N)cc1  -11.5%
33. O=C(/C=C/c1ccco1)NC(=S)N1CCCCC1  -10.6%
34. O=C(O)C(=Cc1ccc([N+](=O)[O-])cc1)CCc1ccccc1  -10.6%
35. Cc1noc(C)c1C(=O)NC(C)c1ccc2c(c1)OCO2 (stereo not drawn)  -10.6%
36. CCOc1ccc(C2C3=C(CCCC3=O)N(CC(=O)O)C3=C2C(=O)CCC3)cc1  -10.5%
37. Cc1ccc(S(=O)(=O)Nc2nc(N)n(-c3ccccc3)n2)cc1  -9.97%
38. CC1(C)CC(=O)C=C(c2ccccc2CO)C1=O  -8.99%
39. Cc1c(Nc2nc3ccccc3nc2NS(=O)(=O)c2cccs2)c(=O)n(-c2ccccc2)n1C  -8.76%
40. CC(=O)c1sc(NC(=O)c2ccc(C)cc2)nc1C  -8.46%
41. COc1cccc(NC(=O)NCc2ccc(F)cc2)c1  -8.3%
42. CCN(CC)CCN1C(=O)C(=O)/C(=C(/O)c2ccc(OC)c(OC)c2)C1c1ccccn1 (stereo not drawn)  -8.13%
43. COCCn1c(C)cc(C(=O)CSc2ncnc3sc4c(c23)CCC4)c1C  -8.09%
44. O=C(OCC(=O)N1CCCC1)c1ccco1  -7.97%
45. Cc1nn(C)cc1CNC(=O)Nc1ccc(Cl)cc1  -7.86%
46. COc1ccc(NC(=O)Cn2cc(C(=O)c3ccncc3)c(=O)c3cc(C)ccc32)cc1Cl  -7.3%
47. CC(C)(C)N1C(=O)c2c(C(=O)OCc3ccccc3)[nH]c(-c3ccccc3)c2C1=O  -7.09%
48. COc1ccc(S(=O)(=O)N2CCN(C(=O)c3cc(C)oc3C)CC2)cc1  -7.03%
49. CCOc1cccc(NC(=O)CC#N)c1  -6.7%
50. CCOC(=O)c1[nH]c2c(c1-c1ccccc1)C(=O)CC(c1ccc(Cl)cc1)C2 (stereo not drawn)  -6.33%
51. COc1ccccc1N1CCN(CC(=O)NC(=O)NCc2ccco2)CC1  -5.84%
52. CN(CCC#N)c1ccc(C=O)cc1  -5.8%
53. CCCc1cc(=O)oc2c(C)c(OCC(=O)NCc3ccccn3)ccc12  -5.71%
54. CCCCNS(=O)(=O)CCNCc1ccccc1OC  -5.2%
55. COc1ccc(C(=O)Nc2cccnc2)cc1C(=O)Nc1cccnc1  -5.19%
56. NC(=O)C1CCN(C(=O)c2cn(-c3ccccc3)nc2-c2cccnc2)CC1  -4.22%
57. O=C(Cn1cnc2c(oc3ccccc32)c1=O)Nc1ccc(OC(F)(F)F)cc1  -3.72%
58. COc1ccc(OCC(=O)NNC(=O)c2cccc(C)c2)cc1  -3.54%
59. CC(Sc1nnc(-c2cccs2)n1C1CC1)C(=O)NCC1CCCO1 (stereo not drawn)  -3.43%
60. CC(C)N(c1ccccc1)c1ncnc(NCCC(=O)O)c1[N+](=O)[O-]  -3.06%
61. Cc1nnc(C)c2c(C)n(N)c(C)c12  -3.03%
62. CN(C)Cc1c(O)ccc2c(=O)c(-c3ccccc3Cl)coc12  -2.51%
63. Cc1nc2ccccc2n1C(=O)N1CCOCC1  -2.07%
64. CC1Cc2[nH][nH]c(=O)c2C(C2CC2)O1 (stereo not drawn)  -1.73%
65. Cc1cc(C)cc(N)c1  -1.73%
66. O=C(NCc1ccccc1Cl)C1CCC(CNc2c(N3CCCCC3)c(=O)c2=O)CC1 (stereo not drawn)  -1.64%
67. COc1cccc(NC(=O)Cc2ccc(C)cc2)c1  -1.58%
68. CCOC(=O)CSc1nnc(-c2cccc(Br)c2)o1  -1.45%
69. O=C(Cn1ccc(=O)[nH]c1=O)Nc1ccc(C(=O)O)c(O)c1  -0.311%
70. CCOc1ccccc1-c1nc(CN2CCC(C(=O)N3CCOCC3)CC2)c(C)o1  0.579%
71. CN1CCC(OC(=O)COc2ccc(Cl)cc2Cl)CC1  0.589%
72. CC(=O)NCC(O)c1ccc([N+](=O)[O-])cc1 (stereo not drawn)  0.615%
73. CC/C(=N\O)C(C)(C)/[N+]([O-])=C/c1ccc(Br)cc1  0.798%
74. COc1cccc(C(=O)NC(=O)Nc2nc(C)cc(C(F)(F)F)n2)c1  2.08%
75. CC(=O)c1c(C)n([O-])c2ccccc2[n+]1=O  2.08%
76. C=CCOc1ccc(/C=C/C(=O)OC(C)C(=O)Nc2ccc(NC(C)=O)cc2)cc1 (stereo not drawn)  3.52%
77. COc1cccc(NC(=S)C(C#N)=C2N(C)c3ccccc3N2C)c1  3.59%
78. Cc1nnc(NC2=NCCCCC2)o1  4.11%
79. NS(=O)(=O)c1cc(C(=O)OCC(=O)NNC(=O)c2ccccc2)ccc1Cl  4.14%
80. CCOC(=O)c1c(N)n(-c2cccc(C)c2C)c2nc3ccccc3nc12  4.77%
81. O=C(O)c1cccc(S(=O)(=O)N2CC=C(c3ccccc3)CC2)c1  5.52%
82. C[N+]1(CC(O)COc2ccccc2)CCN(C(=O)c2ccc([N+](=O)[O-])cc2)CC1 (stereo not drawn)  5.86%
83. CC(OC(=O)/C=C/c1ccccc1)C(=O)NC1CCCCC1C (stereo not drawn)  6.75%
84. Cn1c(=O)c2c(ncn2CCc2ccccc2)n(C)c1=O  7.06%
85. O=c1c2[nH]c3ccc(Cl)cc3c2ncn1Cc1ccccn1  7.63%
86. CC1CCCC(C)N1C(=O)COC(=O)COc1ccccc1C#N (stereo not drawn)  14.7%
